# Key:
# Test in all cases: PBM binding z-score (relative to random genomic background probes); higher = stronger binding; sequences stand for … in GC…GCGATTGACAGCGTAGAATGAAGG
# [1] = system: FXR:RXRa (NR concentration 270 nM, RXRa partner concentration 90 nM)
# Method in brief: (§1)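 Scanned fluorescence from custom Agilent 4×180K protein-binding microarrays was regression-normalized. Binding z-scores use random background probes as reference. Ligand-free nuclear receptor dimers were incubated on the arrays for 1 h and detected with antibodies against each partner (one per run).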
# [2] = system: LXRa:RXRa (NR concentration 270 nM, RXRa partner concentration 90 nM)
# Method in brief: as §1
# [3] = system: LXRa homodimer (NR concentration 270 nM)
# Method in brief: as §1
# [4] = system: LXRb:RXRa (NR concentration 270 nM, RXRa partner concentration 90 nM)
# Method in brief: as §1
# [5] = system: LXRb homodimer (NR concentration 270 nM)
# Method in brief: as §1
# [6] = system: PPARa:RXRa (NR concentration 270 nM, RXRa partner concentration 90 nM)
# Method in brief: as §1
# [7] = system: PPARg:RXRa (NR concentration 180 nM, RXRa partner concentration 90 nM)
# Method in brief: as §1
# [8] = system: PPARg:RXRa 270nM:90nM, anti-RXR (NR concentration 270 nM, RXRa partner concentration 90 nM)
# Method in brief: as §1
# [9] = system: PPARg:RXRa 30nM:10nM, anti-RXR (NR concentration 30 nM, RXRa partner concentration 10 nM)
# Method in brief: as §1
# [10] = system: PPARg:RXRa 90nM:30nM, anti-RXR (NR concentration 90 nM, RXRa partner concentration 30 nM)
# Method in brief: as §1
# [11] = system: PPARg:RXRa DBDmut IVT, anti-RXR (DBD mutation: RXRa K156A/R161A, NR concentration 270 nM, RXRa partner concentration 90 nM)
# Method in brief: as §1
# [12] = system: PPARg:RXRa IVT, anti-PPARg (NR concentration 270 nM, RXRa partner concentration 90 nM)
# Method in brief: as §1
# [13] = system: PPARg DBDmut:RXRa IVT, anti-PPARg (DBD mutation: PPARg1 K132A/R137A, NR concentration 270 nM, RXRa partner concentration 90 nM)
# Method in brief: as §1
# [14] = system: PPARg DBDmut IVT, anti-PPARg (DBD mutation: PPARg1 K132A/R137A, NR concentration 270 nM)
# Method in brief: as §1
# [15] = system: PPARg homodimer (NR concentration 180 nM)
# Method in brief: as §1
# [16] = system: PXR:RXRa (NR concentration 270 nM, RXRa partner concentration 90 nM)
# Method in brief: as §1
# [17] = system: PXR homodimer (NR concentration 270 nM)
# Method in brief: as §1
# [18] = system: RARa:RXR (NR concentration 270 nM, RXRa partner concentration 90 nM)
# Method in brief: as §1
# [19] = system: RARa homodimer (NR concentration 270 nM)
# Method in brief: as §1
# [20] = system: RARb:RXRa (NR concentration 270 nM, RXRa partner concentration 90 nM)
# Method in brief: as §1
Sequence,PBM binding z-score [1],PBM binding z-score [2],PBM binding z-score [3],PBM binding z-score [4],PBM binding z-score [5],PBM binding z-score [6],PBM binding z-score [7],PBM binding z-score [8],PBM binding z-score [9],PBM binding z-score [10],PBM binding z-score [11],PBM binding z-score [12],PBM binding z-score [13],PBM binding z-score [14],PBM binding z-score [15],PBM binding z-score [16],PBM binding z-score [17],PBM binding z-score [18],PBM binding z-score [19],PBM binding z-score [20]
GGAACGAGGGTATTCGAGTTGATAGCATGGCGAT,0.27,2.1,-0.446,-0.313,-1.2,-0.309,0.371,-0.244,-0.476,-0.646,0.383,0.201,-0.0387,-0.595,-0.648,1.19,-0.17,0.11,-0.18,-0.145
ATACCAAGGTGATCGTGAGGCCGTTGATACTAAC,0.369,0.246,-0.0793,0.0516,-0.198,0.139,0.361,0.165,0.0132,0.0891,0.533,1.06,0.198,0.471,0.381,0.595,0.275,1.03,-0.0475,0.735
GGAACCAGGGCATTCGAGTTGATAGCATGGCGAT,1.3,0.74,-0.0183,0.0646,0.153,1.69,0.973,0.862,-0.134,0.0636,3.39,2.91,-0.295,0.956,1.01,2.12,0.865,0.882,0.0816,1.72
CATACTAGGTCACGAAAGGTCAAAGTCGAATGAC,7.5,8.25,8.77,7.29,3.6,6.39,9.53,7.93,6.31,8.01,7.83,8.34,2.56,1.91,3.01,7.08,3.85,7.57,4.19,5.65
GGAACGATGGCAAAGTTGATAGCATCTGTCGACG,-0.553,-0.632,-0.475,-0.708,-0.97,0.994,1.79,3.3,1.16,2.88,-0.422,-0.327,0.0385,-1.16,-0.819,-0.402,-0.23,-0.727,-1.19,-0.325
AGAAGGAGGTTATTAAGATCAGGGAATTGCGGTC,1.12,1.36,0.522,1.46,0.654,2.01,1.01,1.31,0.314,0.827,2,1.6,0.512,-0.349,1.37,1.2,1.24,0.985,1.65,1.26
CGTCCAAGGTCTAAGGTCAGTGAAGAGATGACGG,2.27,1.6,-0.0447,1.63,-0.547,3,3.03,4,2.41,3.52,0.385,1.44,-0.479,-0.374,2.23,2.21,0.498,3.2,0.608,3.71
AGAACGAGGGCACGCTGAGTTGATACCAGAGTAG,0.816,0.364,-0.278,0.0367,-0.613,1.76,2.2,1.8,0.433,1.03,4.16,3.75,0.259,-0.00374,0.189,1.25,0.342,0.748,-0.804,2.36
AATACAGGGTCACTAGGCCAAAGTAGGTACGAAT,6.51,4.99,1.08,4,1.01,6.26,8.6,6.83,4.18,6.09,4.25,6.12,1.52,1.47,2.51,3.27,0.193,4.17,0.959,4.31
AATACAGGGTCATCGTAAGCCAGAGTACGCACAG,7.41,6.05,2.24,4.69,1.14,6.1,6.63,5.96,2.84,4.83,2.67,4.15,1.58,1.04,1.65,4.05,1,4.6,0.623,4.43
